Screening data (PubChem BioAssay)
HPGD block: blocks human HPGD enzyme activity. P15428. purified HPGD, NADH fluorescence kinetic, PGE2 substrate. Potency, µM, hits mostly inhibitors. hit rate 4.3% among 150,000
Target sequence (P15428 whole entry, looked up): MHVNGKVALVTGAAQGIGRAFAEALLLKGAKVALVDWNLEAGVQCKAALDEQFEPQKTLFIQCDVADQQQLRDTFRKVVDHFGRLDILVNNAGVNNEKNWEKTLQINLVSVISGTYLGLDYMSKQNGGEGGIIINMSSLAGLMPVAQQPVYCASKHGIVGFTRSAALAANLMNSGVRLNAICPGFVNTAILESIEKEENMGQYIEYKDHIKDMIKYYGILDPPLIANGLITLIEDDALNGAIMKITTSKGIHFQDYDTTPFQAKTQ
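NADH formation kinetics: reaction with 30 uM PGE2 and 1 mM NAD+ (final), 20 nM enzyme, Tris-HCl pH 8 with Tween 20, after 15 min compound preincubation at room temperature. Fluorescence change, last versus first of five reads.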
KDM4E inh: inhibitors of human JMJD2E histone demethylase; JMJD2E catalytic domain, FDH-coupled NADH fluorescence (FDH is formaldehyde dehydrogenase); hit rate 1.6% among 230,000; Potency, µM (highest dose often 57.1 µM), usual class: inhibitors; AID 2147; also: nearly all actives have a fitted effect of over 50% in size
Target sequence (B2RXH2 1-337 limits assumed): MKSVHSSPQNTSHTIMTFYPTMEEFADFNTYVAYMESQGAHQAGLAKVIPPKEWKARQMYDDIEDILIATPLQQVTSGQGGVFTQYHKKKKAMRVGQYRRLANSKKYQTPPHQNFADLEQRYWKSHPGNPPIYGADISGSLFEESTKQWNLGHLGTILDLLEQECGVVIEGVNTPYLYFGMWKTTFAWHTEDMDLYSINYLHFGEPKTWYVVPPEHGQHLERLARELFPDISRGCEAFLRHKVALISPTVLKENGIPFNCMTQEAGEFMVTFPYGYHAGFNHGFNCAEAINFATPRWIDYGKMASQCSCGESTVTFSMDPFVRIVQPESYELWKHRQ
ALDH1A1 block: blocks purified human ALDH1A1 activity | Purified ALDH1A1, NADH fluorescence, propionaldehyde substrate | P00352 | Potency, µM (top dose mostly 75.3 µM), usual class: inhibitors | hit rate 7.3% among 220,000
PNC assembly inh: blocks assembly of the perinucleolar compartment | hit rate 3.1% among 140,000 | activity change (PNC), negative = inhibition, % at 10 µM | PC3M PTB-GFP, PNC prevalence imaging, 16 h; active compounds read low;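 active = readout at or below -70, meaning at least 70% loss of cells showing the perinucleolar compartment, a nuclear body marking cancer cells; inconclusive = readout between -30 and a set limit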
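Read-out is percentage of cells bearing a perinucleolar compartment, from automated 20x imaging of fixed, Hoechst-stained PC3M PTB-GFP cells. Cells were seeded 4 h, then exposed 16 h to compound (23 nl of library stock) in duplicate plates.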
Hits are given with their value; n = inactive; u = inconclusive; x = no result given; [ ] = another dose, or the depositor's remark. Compounds with a hit are over-represented: about 11% of the library has one in this group of screens. Unless noted, calls follow the shape of the dose curve; as a rule, active = well fitted inhibition curve with a large enough effect (not every such curve was filed as active); inconclusive = small, poorly fitted or top-dose-only effect, or another doubt; inactive = no such curve, though single readings can be large or run the other way.

SMILES	HPGD block	KDM4E inh	ALDH1A1 block	PNC assembly inh
COc1cc2c(cc1OC)C(Cc1ccc(O)cc1)NCC2 (configuration not stated)	n	n	n	n
Cc1nnc(SCc2nnc(-c3cccs3)o2)n1Cc1ccccc1	x	n	13µM	x
O=C1c2sc3nc4c(c(=O)n3c2C(=O)N1c1ccccc1)CCC4	x	n	u	u
COc1cccc(-c2nc(CS(=O)(=O)CC(=O)Nc3c(C)cccc3C)c(C)o2)c1	n	n	n	n
Cc1coc2c1C(=O)C(=O)c1c-2ccc2c1CCCC2(C)C	16µM	u	20µM	x
O=C(CSc1nc(Nc2ccccc2)nc(N2CCOCC2)n1)N1CCc2ccccc21	n	n	n	-117
CN(C(=O)CSc1nc2cc(C(=O)O)ccc2c(=O)n1Cc1ccccc1)C1CCS(=O)(=O)C1 (configuration not stated)	x	u	n	x
CC(=O)c1sc(Nc2ccc(C)cc2)nc1C	x	n	n	x
COc1cccc(/C=N/NC(=O)c2c(-c3ccccc3)noc2C)c1O	n	32µM	n	n
Oc1ccc(Cl)cc1-c1cc(-c2ccccc2Cl)[nH]n1	7.94µM	n	n	n
CCOc1ccc(/C(O)=C2\C(=O)C(=O)N(CCN(C)C)C2c2cccc(OC)c2OC)cc1Cl (configuration not stated)	n	u	u	u
O=C(O)c1ccc(C(=O)O)c(C(=O)Nc2ccc3c(c2)Cc2ccccc2-3)c1	3.16µM	x	u	x
Cc1ccc(NC(=S)NNC(=O)c2c(Cl)c(C)nn2C)cc1	n	n	u	u
COc1ccc(OCC(O)CNS(=O)(=O)c2cccc(Cl)c2)cc1 (configuration not stated)	x	n	10µM	x
Nc1nc2ncc(C(=O)c3cc(F)ccc3O)cc2s1	x	n	n	x
O=[N+]([O-])c1ccc(S(=O)(=O)CC(CN2CCCCC2)N2CCCCC2)cc1 (configuration not stated)	x	n	7.08µM	x
Cc1ccc(C(=O)NC(=S)Nc2ccccc2C(F)(F)F)cc1C	n	n	4.5µM	n
Cc1cc(O)c(C=O)c(O)c1C(=O)O	n	n	n	x
O=c1[nH]c2cc3c(cc2cc1CN(Cc1ccccc1)Cc1nnnn1Cc1ccco1)OCCO3	u	u	u	n
N#Cc1c(Sc2ncc(C(F)(F)F)cc2Cl)nsc1C/C=N\OCc1ccccc1Br	n	n	10µM	n
Cc1ccc(C(=O)NC(=S)NCC2CCCO2)cc1[N+](=O)[O-] (configuration not stated)	x	n	14µM	x
CN(C)S(=O)(=O)c1cccc(NC(=O)CSc2nc3c(cc2C#N)C(=O)CC(C)(C)C3)c1	n	n	1.4µM	u
Cc1ccccc1NC(=O)Cc1nc(CSc2nnc(-c3ccc4c(c3)OCO4)o2)cs1	n	n	n	n
CCCCC1(C)OC(=O)C(=Cc2ccc(N(C)C)cc2)C(=O)O1 (configuration not stated)	11µM	n	1.1µM	n
Cc1ccnc(SCC(=O)c2ccc(Br)cc2)c1C#N	28.2µM	n	u	n
SMILES	HPGD block	KDM4E inh	ALDH1A1 block	PNC assembly inh
Cc1ccc(C(=O)O)cc1NC(=O)CSc1ncnc2sc3c(c12)CCC3	x	n	n	x
COc1ccc2nc(Nc3nc(C)c(C(C)=O)s3)sc2c1	u	u	u	n
CSCCNC(=O)c1ccc(C(C)(C)C)cc1	14µM	n	n	n
N#Cc1ccc(COC(=O)c2ccc(N3CCCC3)c([N+](=O)[O-])c2)cc1	n	n	u	u
COC(=O)c1cnn2c(C)c(Cc3cccc(F)c3)c(C)nc12	u	3.5µM	u	-88
N#CC1=C(N)SC(N)=C(C#N)C1CCc1ccccc1	14.1µM	u	u	n
Cc1cnc(NC(=O)c2sc(Nc3ccccc3)nc2N)o1	x	n	x	x
Cc1ccc(/C=N/Nc2cccc(C(=O)O)c2)s1	n	n	n	u
Cc1ccc(C(=O)NC(=S)Nc2cccc(NC(=O)c3ccccc3)c2)cc1[N+](=O)[O-]	n	n	16µM	-93
Cc1ccnc(N=Cc2nc(-c3ccccc3Br)oc2O)c1	x	u	4µM	x
N[C@H](CCC(=O)N[C@H](CSN=O)C(=O)NCC(=O)O)C(=O)O	11.2µM	u	n	x
CC(NC(=O)c1cccs1)c1n[nH]c(=S)n1C (configuration not stated)	n	n	n	u
COC(=O)c1c(-c2ccc(F)cc2)csc1NC(=O)C1CCCO1 (configuration not stated)	x	n	20µM	x
CC[n+]1c(/C=C/Nc2ccccc2)sc2ccccc21	n	n	n	n
CCCC(=O)NCc1cc(-c2nn(C)c(=O)c3ccccc23)ccc1C	18µM	n	n	n
N#CCC(N)=C(C#N)C#N	n	7.9µM	n	n
Cc1cccc(C)c1-n1c(C)cc(/C=N\NC(=O)CC(=O)NC2CCCCC2)c1C	n	n	n	n
CC(=O)NC(Cc1ccc(F)cc1)C(=O)NC1CCN(c2nnnn2-c2ccccc2)CC1 (configuration not stated)	n	n	1µM	n
CCSC1=N/C(=C\c2ccc(C)s2)C(=O)S1	n	n	u	n
COc1cc2c(cc1OC)CN(c1ccc(-c3ccccc3OC)nn1)CC2	35.5µM	n	n	n
CCc1cccc(C)c1NC(=S)NCc1cccn1C	n	n	14µM	n
COC(=O)c1cc2c(cc1[N+](=O)[O-])OCO2	x	n	n	x
COc1ccc(C(=O)N/C(=C\c2cn(C)c3ccccc23)C(=O)OCC(C)C)cc1	n	n	u	u
COc1ccc(CN(C(=O)CSc2nnc(-c3ccccc3C)o2)c2ccc(F)cc2)cc1	u	n	2.5µM	n
C=CCSc1nnc(-c2ccc(Cl)cc2Cl)o1	11µM	n	n	n
SMILES	HPGD block	KDM4E inh	ALDH1A1 block	PNC assembly inh
c1ccc(COC2CCCN(Cc3nc(Cc4ccccc4)no3)C2)cc1 (configuration not stated)	x	n	14µM	x
O=C1C(Cc2c[nH]c3ccccc23)NC(=S)N1C1CCCCC1 (configuration not stated)	x	n	n	x
O=C(COc1cccnc1[N+](=O)[O-])N1CCN(S(=O)(=O)c2ccc3ccccc3c2)CC1	n	u	16µM	u
O=C(CCSc1ccccc1)N1CCN(C(=O)c2ccco2)CC1	n	n	22µM	-91
O=C(O)CC(=O)Nc1cc(Cl)ccc1O	n	n	n	n
CCC1CCCCN1C(=O)CSc1nc2ccsc2c(=O)n1Cc1ccccc1 (configuration not stated)	n	n	u	n
